# Measured values published in the supplement of paper PMC6555819.
# Experiments:
# Assay in all cases: PBM binding z-score (relative to random genomic background probes); higher = stronger binding; sequences stand for … in GC…GCGATTGACAGCGTAGAATGAAGG
# [1] = test system: FXR:RXRa (NR concentration 270 nM, RXRa partner concentration 90 nM)
# Procedure, shortened: (§1)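 Ligand-free nuclear receptor dimers were applied to custom Agilent 4×180K protein-binding microarrays whose double-stranded probes carried direct-repeat seeds, single-nucleotide variants, half-site ablations and random human genomic background sequences in 34-nt variable regions. Incubation lasted 1 h. Binding z-scores were computed against the random background probes from regression-normalized fluorescence.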
# [2] = test system: LXRa:RXRa (NR concentration 270 nM, RXRa partner concentration 90 nM)
# Procedure, shortened: as §1
# [3] = test system: LXRa homodimer (NR concentration 270 nM)
# Procedure, shortened: as §1
# [4] = test system: LXRb:RXRa (NR concentration 270 nM, RXRa partner concentration 90 nM)
# Procedure, shortened: as §1
# [5] = test system: LXRb homodimer (NR concentration 270 nM)
# Procedure, shortened: as §1
# [6] = test system: PPARa:RXRa (NR concentration 270 nM, RXRa partner concentration 90 nM)
# Procedure, shortened: as §1
# [7] = test system: PPARg:RXRa 270nM:90nM, anti-RXR (NR concentration 270 nM, RXRa partner concentration 90 nM)
# Procedure, shortened: as §1
# [8] = test system: PPARg:RXRa 30nM:10nM, anti-RXR (NR concentration 30 nM, RXRa partner concentration 10 nM)
# Procedure, shortened: as §1
# [9] = test system: PPARg:RXRa 90nM:30nM, anti-RXR (NR concentration 90 nM, RXRa partner concentration 30 nM)
# Procedure, shortened: as §1
# [10] = test system: PPARg:RXRa DBDmut IVT, anti-RXR (DBD mutation: RXRa K156A/R161A, NR concentration 270 nM, RXRa partner concentration 90 nM)
# Procedure, shortened: as §1
# [11] = test system: PPARg:RXRa IVT, anti-PPARg (NR concentration 270 nM, RXRa partner concentration 90 nM)
# Procedure, shortened: as §1
# [12] = test system: PPARg DBDmut:RXRa IVT, anti-PPARg (DBD mutation: PPARg1 K132A/R137A, NR concentration 270 nM, RXRa partner concentration 90 nM)
# Procedure, shortened: as §1
# [13] = test system: PPARg DBDmut IVT, anti-PPARg (DBD mutation: PPARg1 K132A/R137A, NR concentration 270 nM)
# Procedure, shortened: as §1
# [14] = test system: PPARg homodimer (NR concentration 180 nM)
# Procedure, shortened: as §1
# [15] = test system: PXR:RXRa (NR concentration 270 nM, RXRa partner concentration 90 nM)
# Procedure, shortened: as §1
# [16] = test system: PXR homodimer (NR concentration 270 nM)
# Procedure, shortened: as §1
# [17] = test system: RARa homodimer (NR concentration 270 nM)
# Procedure, shortened: as §1
# [18] = test system: RARb:RXRa (NR concentration 270 nM, RXRa partner concentration 90 nM)
# Procedure, shortened: as §1
# [19] = test system: PPARg:RXRa (NR concentration 180 nM, RXRa partner concentration 90 nM)
# Procedure, shortened: as §1
# [20] = test system: RARa:RXR (NR concentration 270 nM, RXRa partner concentration 90 nM)
# Procedure, shortened: as §1
Sequence,PBM binding z-score [1],PBM binding z-score [2],PBM binding z-score [3],PBM binding z-score [4],PBM binding z-score [5],PBM binding z-score [6],PBM binding z-score [7],PBM binding z-score [8],PBM binding z-score [9],PBM binding z-score [10],PBM binding z-score [11],PBM binding z-score [12],PBM binding z-score [13],PBM binding z-score [14],PBM binding z-score [15],PBM binding z-score [16],PBM binding z-score [17],PBM binding z-score [18],PBM binding z-score [19],PBM binding z-score [20]
CCTAGTGGGCCAAAGGTCATTGATTCCAATGCTC,5.47,5.18,3.76,5.23,0.768,6.76,10.7,13.5,12.9,5.71,7.73,2,0.985,7.49,5.83,3.2,3.01,4.62,–,–
CCTACTGGGCCAAGGTCTTTGATCAGTCAAAGCA,-0.503,-0.304,-0.544,-0.54,-0.812,–,1.32,0.0343,0.749,3.2,3.33,-0.858,-1.46,0.00705,-0.407,-0.601,-0.879,–,0.806,-0.344
ATATCTAGGTAAAAGTTCAGTGAATCCCGAGGAT,0.694,1.43,1.24,1.15,0.657,5.76,9.29,9.08,10.4,6,6.34,1.91,1.42,1.87,2.33,1.9,1.5,2.56,–,1.6
AGTCAAATTTCACTAGGTAACGTAAGATTCAGCT,-0.177,-0.14,-0.0488,0.0425,0.175,–,0.334,0.197,-0.0408,1.53,2.38,0.835,0.824,0.334,0.334,-0.0218,1.44,–,0.5,0.0458
CAAACTAGGTCAAAGGTCAGAGTCGAGCCAACCA,7.83,6.32,3.45,6.4,1.62,7.34,11.1,13.1,13.7,8.97,9.43,6.85,6.78,5.97,6.67,1.28,3.04,5.44,–,8.46
CCTGCTCGGTCAATGGTCAGCTAAAGCAGCTCGC,0.351,0.448,-0.0838,-0.541,-0.234,–,1.43,-0.317,0.846,0.753,0.0131,-1.19,-1.21,-0.242,-0.189,-0.933,-0.686,2.28,-0.00581,0.252
TCATATAGGTAATCAGGTGAAAGTCCGTAAGTTA,1.07,0.945,0.314,0.96,0.374,2.68,4.24,4.28,4.2,5.4,5.17,1.73,1.86,1.32,0.832,0.68,1.28,0.56,–,1.14
GATTCAGGGTCAGCTAGAGGCCAGAGTATGGAAA,5.24,3.64,-0.0707,3.25,-0.355,5.13,4.14,1.13,3.05,1.78,3.04,0.184,-0.207,2.1,3.77,0.432,0.68,4.5,–,4.59
ATCTCTAGGTTAAAGTTCAGTGAATCCCGAGGAT,2.96,3.76,3.34,2.61,1.62,5.59,8.62,8.86,9.27,4.45,5.47,1.98,1.29,2.11,–,1.85,1.65,3.28,–,3.99
CAAACTAGGTCACAGAGGTCAAAGTTCGTGCGTA,7.37,6.84,7.98,6.7,2.18,6.83,8.37,6.72,8.5,8.27,8.9,4.88,5.18,6.43,–,12.2,3.28,5.29,–,–
ACTAGAAGGCCAAGGGTCACTCAAGATTAGTCCG,3.27,3.28,0.426,3.25,-0.267,4.51,7.08,5.69,7.96,0.756,3.55,0.734,-0.0604,5,3.73,0.235,1.18,3.92,–,5.15
CCTCCAAGGTCATAGGAGGTCAGTGAAGACAGAT,7.3,7.45,4.84,6.24,0.899,5.85,5.88,2.47,4.29,2.72,4.01,1.58,0.448,4.5,6.72,4.74,2.34,5.09,–,5.96
CCTGCTAGGTCAAGGGTCAGCTAAAGCAGCTCGC,6.02,4.62,0.429,3.85,-0.198,5.91,8.48,7.78,9.4,4.08,5.78,0.536,-0.955,2.95,4.65,0.026,0.368,4.96,–,–
TTACCAAGGTGAAGGTCGTGGATCCCTCTGTAGA,1.6,1.33,0.0601,1.45,-0.935,3.03,4.71,2.78,4.4,2.23,3.55,-0.363,0.188,0.731,1.53,-0.1,-0.307,2.4,–,2.38
CAAAGTAGGTCAAGGTCAAAGTCGGTTTGTGCCA,6.64,5.74,4.44,4.67,1.7,6.22,8.02,7.19,8.49,8.64,9.04,5.79,3.56,4.77,5.48,2.55,2.15,5.07,–,5.94
CGAACTAGGTCAAAGGACACTGAAAGGCGACGTA,4.53,2.6,0.187,2.15,-0.198,5.49,8.98,10.1,10.8,8.08,8.34,–,1.03,3.64,1.6,-0.0402,0.514,3.86,–,2.85

Sequence,PBM binding z-score [1],PBM binding z-score [2],PBM binding z-score [3],PBM binding z-score [4],PBM binding z-score [5],PBM binding z-score [6],PBM binding z-score [7],PBM binding z-score [8],PBM binding z-score [9],PBM binding z-score [10],PBM binding z-score [11],PBM binding z-score [12],PBM binding z-score [13],PBM binding z-score [14],PBM binding z-score [15],PBM binding z-score [16],PBM binding z-score [17],PBM binding z-score [18],PBM binding z-score [19],PBM binding z-score [20]
TCTAGTAGGTCACGGAGGTCACACACGACGGGTA,7.27,6.42,5.23,5.56,1.44,6.41,8.31,6.89,8.04,7.04,8.61,4.06,4.54,5.46,–,7.52,1.12,–,–,–
CAATCTAGGTCACAGAGGTCAAAGTCCGTGCGTA,7.18,7.04,7.96,6.3,2.8,6.7,8.69,7.34,9.13,9.1,9.25,7.18,5.24,7.14,–,11.9,3.61,5.46,–,7.89
CGTCCAAGGTCAAAGGTCACTGAAGAGATGACGG,8.77,7.26,4.53,7.05,2.19,7.23,9.43,11,11.1,4.24,6.37,2.37,1.21,2.49,–,2.15,3.47,5.96,–,9
GCTTCCGGGTCAAAGGTTATAGCATGAATAGAAT,7.32,5.48,0.542,5.76,0.776,6.97,9.9,10.7,11.4,6.02,6.82,2.92,1.77,4.67,–,0.927,0.795,4.45,–,8.48
ATATGTAGGTCAGGGTCATTCAGAAAGTAGGGAA,5.82,4.89,1.68,5.11,2.07,6.06,7.66,6.11,7.76,7.87,8.62,–,2.1,3.22,4.42,1.93,2.85,4.49,–,5.05
CGTCCAAGGTCAAGGTCACTGAAAGAGACTCGAA,8.15,6.19,2.24,5.23,0.938,–,6.98,4.14,5.87,3.94,5.37,1.81,0.436,3.85,5.68,1.6,1.64,–,7.36,6.16
ACTCGGAGGGCAAAGGTCAGAGCTACGCCAGTGA,5.79,5.11,1.08,4.14,-0.447,6.1,8.48,8.91,9.51,2.2,4.71,-0.0277,-0.839,5.97,5.61,0.191,0.823,4.93,–,–
CCTACTGGGCCAAAAAGGCCATTGATGCCGATAA,-0.133,-0.247,-0.15,-0.244,-1.1,0.629,0.7,-0.443,0.151,2.77,2.4,0.199,-0.751,0.287,–,-0.211,-0.317,0.816,–,-0.0899
TATACAGGGTCAAAGGGCAGAGTACGAATGTCGA,7.38,6.55,3.16,5.44,3.33,6.52,8.53,7.25,8.56,2.92,5.52,3.49,2.57,2.97,5.21,1.62,1.6,4.84,–,–
ACTAGCAGGTCAAGGGTCACTCAAGATTAGTCCG,6.89,5.73,2.16,4.88,0.671,6.3,9.23,8.21,10.3,4.43,6.12,1.23,1.92,3.91,5.82,0.469,1.38,4.86,–,–
ATCTGTAGGTTATCGGGTCATTCAGTTTGCGCAT,3.02,3.6,2.79,3.06,1.36,–,4.43,1.41,3.37,4.65,5.29,1.81,1.76,2.43,3.86,7.32,1.11,2.71,3.9,3.93
GATACAGGGTCAGCTAGAGGTCAGAGTATGGAAA,6,5.81,3.45,4.98,0.386,5.57,5.22,1.99,3.52,1.65,3.52,0.365,-0.0888,6.51,5.99,1.34,1.59,5.32,–,–
CGAACTAGGTCAAAGGCCAGTGAAAGGCGACGTA,4.37,2.92,-0.479,1.81,-0.821,5.83,9.43,9.62,10.3,7.82,8.38,–,0.408,1.42,1.79,-0.54,-0.426,3.87,–,3.18
CAAACTAGGTCACCGGAAGGTCAAAGTTCGCATG,6.72,6.36,5.74,5.3,1.86,6.44,8.11,6.06,8.3,8.66,9.06,4.1,1.26,7.21,6.49,3.62,3.06,5.44,–,–
CTAACTAGGTCAAGGTCAAAGTCGGTTTGTGCCA,6.55,5.3,4.54,4.54,1.41,6.04,7.82,7.09,8.36,8.82,8.88,2.1,2.34,2.99,5.04,1.89,0.786,5,–,4.65
